# Screening results: PubChem, Broad Institute
# ALR inh – human ALR oxidase inhibition via reduced H2O2; AID 485317; inhibition, % (test concentration not listed); hit rate 3.8% among 290,000; purified ALR, DTT oxidation, H2O2 HRP-luminol luminescence; P55789;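 active means mean replicate inhibition above about 79%, with every replicate also reaching it, limit read from the data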
# Mot1-301 SUMO – SUMOylation pathway inhibition by Mot1-301 growth rescue; growth rescue, % at 18.8 µM; S. cerevisiae Mot1-301 growth rescue, ATP luminescence, 38.5C; percent above DMSO median, 100 means doubled; hit rate 1% among 320,000;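 active means every valid replicate shows activation above 250% relative to neutral control wells; inactive means the rest, any valid replicate at or below 250%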;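 further: OY570 slx delta 5 strain wells were the positive control but not used for scaling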
# NSD2 HMT inh – blocks human histone methyltransferase NSD2; O96028; NSD2 peptide methylation, AlphaScreen, 120 min; inhibition, % at 12.5 µM; hit rate 0.54% among 310,000; in the data active means inhibition above about 50%
# CDK5 inh – inhibitors of human CDK5/p35 kinase | Q00535+Q15078 | inhibition, % at 10 µM | Recombinant CDK5/p35, ADP-Glo luminescence, 60 min | hit rate 0.01% among 330,000;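 active means highest replicate inhibition of at least 50% and at least 75% of replicates reaching 50%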;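 further: plate controls were DMSO neutral control for no effect and GW8510 at 10 µM for full effect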
# Target sequence (Q00535 whole entry, looked up): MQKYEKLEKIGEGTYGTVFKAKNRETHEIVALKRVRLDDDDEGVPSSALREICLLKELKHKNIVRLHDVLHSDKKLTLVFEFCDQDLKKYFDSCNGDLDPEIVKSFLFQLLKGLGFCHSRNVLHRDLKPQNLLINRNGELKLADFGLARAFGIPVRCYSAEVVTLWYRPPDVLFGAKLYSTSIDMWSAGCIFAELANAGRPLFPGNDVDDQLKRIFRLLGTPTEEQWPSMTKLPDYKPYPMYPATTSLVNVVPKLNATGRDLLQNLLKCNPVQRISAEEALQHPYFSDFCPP
# Target sequence (Q15078 whole entry, looked up): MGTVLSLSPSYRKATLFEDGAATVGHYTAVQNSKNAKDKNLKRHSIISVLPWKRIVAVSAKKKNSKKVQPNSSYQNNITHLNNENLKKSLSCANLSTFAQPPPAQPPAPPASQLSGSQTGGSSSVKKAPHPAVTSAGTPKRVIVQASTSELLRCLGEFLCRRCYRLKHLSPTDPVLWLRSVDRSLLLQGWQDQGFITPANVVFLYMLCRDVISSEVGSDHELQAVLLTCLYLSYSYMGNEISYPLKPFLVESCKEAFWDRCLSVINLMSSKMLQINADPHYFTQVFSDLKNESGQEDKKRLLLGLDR
# CASP6 VEID inh – inhibitors of human caspase-6; hit rate 0.53% among 350,000; purified caspase-6, Z-VEID-R110 cleavage fluorescence; inhibition, % at 12.5 µM;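 active means mean inhibition across replicates at least about 35%, with every replicate also reaching that limit, limit read from the data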;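 further: 0% = median of neutral control wells and 100% = no fluorescence left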
# Glyco luc inh – N-linked glycosylation inhibition. D54 ERlucT glycosylation luciferase reporter, 24 h; percent of 100 nM tunicamycin response. reporter increase, % at 12.5 µM. hit rate 0.23% among 360,000. AID 588692;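 active means mean luciferase reporter signal, scaled so untreated is 0 and the glycosylation-blocking control 100, at or above a set limit in every replicate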;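 further: luciferase carries N-glycosylation sites so blocking glycosylation raises the light; 0% = median of neutral control wells and 100% = median of 100 nM tunicamycin wells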
# Yeast Mot1 SUMO – SUMO pathway inhibitors in yeast Mot1-301 growth; shares compounds with Mot1-301 SUMO; S. cerevisiae Mot1-301 galactose growth, ATP luminescence, 24 h; -100 = growth of slx-deleted rescue strain; growth activity, percent, % at 42 µM; 2,300 tested, under 10 active; AID 493004;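 active means Signal drops as the depositor expects, and the fitted half-maximal dose is no more than ten times the top valid tested dose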;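 further: more negative values mean stronger growth rescue toward the control strain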
# An asterisk follows results filed as active; . = no result shown; + = active, no number. An excerpt weighted towards active compounds, which were near 3.9% of everything screened.
SMILES,ALR inh,Mot1-301 SUMO,NSD2 HMT inh,CDK5 inh,CASP6 VEID inh,Glyco luc inh,Yeast Mot1 SUMO
COc1ccc(NC(=O)C(c2ccccc2)N2CCN(c3ccccn3)CC2)cc1Cl (configuration not stated),-4,755*,-2,0,-1,0,1
Cc1sc2nc(SCC(=O)NCCOCCO)nc(N)c2c1C,-11,325,-1,1,-2,3,.
COc1cccc(NC(=O)Nc2cc(C(=O)NC(C)C)ccc2N2CC3CC(C2)c2cccc(=O)n2C3)c1 (configuration not stated),.,402*,-3,0,1,1,1
CCOC(=O)c1cc([N+](=O)[O-])c([N+](=O)[O-])cc1NC(C)=O,-9,487*,30,-1,10,1,0
Cc1ccc(C(=O)Nc2ccc3c(c2)OCCO3)c(Cl)c1,-3,408*,-6,4,2,-21,-1
COc1ccc(Cl)cc1N(C(=O)c1ccco1)C(C(=O)NC1CCCC1)c1ccncc1 (configuration not stated),-1,407*,-4,-4,.,0,0
COc1cc(OC)c(C(=O)N2CCN(c3ccccn3)CC2)cc1OC,-4,798*,-1,2,-1,0,0
C[C@H](CO)N1C[C@H](C)[C@@H](CN(C)Cc2ccc(Cl)c(Cl)c2)Oc2ccc(NC(=O)CCN3CCOCC3)cc2CC1=O,.,.,.,.,-3,.,.
CN1CCN(CCn2c(=S)[nH]c3ccccc3c2=O)CC1,15,-7,8,0,-9,2,.
Cc1ccc(NC(=O)Cn2c(CCC(=O)O)ccc2-c2cccs2)cc1,18,526*,-3,0,.,1,0
CCCn1c(C)cc(/C=C(\C#N)C(=O)OCC(=O)NC(=O)NC(C)(C)C)c1C,-8,1,9,-3,.,3,.
O=S(=O)(N[C@@H]1CCCN(Cc2ccc(OCCO)cc2)C1)c1cc(C(F)(F)F)ccc1Cl,.,.,.,.,-3,.,.
O=C(COc1ccccc1)Nc1cccc(-c2nnc(-c3ccccc3)o2)c1,-1,+,-2,1,.,1,1
Nc1c(N(CCO)C(=O)COc2ccc(Cl)cc2)c(=O)[nH]c(=O)n1Cc1ccccc1,.,4,0,-2,1,-2,.
Cc1nc2ccccc2n(CC(=O)Nc2cc(Cl)cc(Cl)c2)c1=O,-1,+,-4,-1,-1,-2,1
C=CCN(c1ccccc1)S(=O)(=O)c1cccc(C(=O)Nc2nnc(SCC)s2)c1,67,6,-4,-1,1,-1,.
Cc1ccc(NC(=O)COC(=O)Cn2c(C)csc2=O)c([N+](=O)[O-])c1,-5,-22,0,-6,2,1,.
COc1ccc(/C(C)=N/Nc2ccc(C(=O)O)cc2)cc1OC,.,107,-1,0,.,-6,.
O=C1CN(C(=O)COC(=O)c2ccccc2NCc2ccco2)c2ccccc2N1,-9,728*,-39,-1,.,-1,0
O=C1C2CCCN2C(=O)N1CCCN1CCN(c2cccc(Cl)c2)CC1 (configuration not stated),37,-5,-1,3,-4,-2,.
N#Cc1ccc(-c2ccc(C3[C@@H]4CN(C(=O)c5ccc6c(c5)OCO6)C[C@H]3N4)cc2)cc1 (some centres not stated),.,.,.,.,-2,.,.
CCS(=O)(=O)N1CC(=O)N2[C@H](CO)[C@H](c3ccc(-c4ccc(C)cc4)cc3)[C@@H]2C1,.,.,.,.,1,.,.
CC(OC(=O)c1cc(S(=O)(=O)N2CCOCC2)ccc1F)C(=O)NCc1ccc2c(c1)OCO2 (configuration not stated),4,374*,9,0,3,2,0
O=C1/C(=C\c2ccc(O)cc2)SC(=S)N1c1cccnc1,-10,16,0,0,-1,-1,.
Oc1c(Cl)cc(Cl)cc1/C=N/c1nc(-c2ccc(Cl)cc2)cs1,-3,719*,.,-1,.,3,-1
Cc1noc(C)c1S(=O)(=O)Nc1ccc2c(c1)CC(=O)N([C@@H](C)CO)C[C@@H](C)[C@@H](CN(C)C)O2,.,.,.,.,-1,.,.
O=C(CN1CCC(C(=O)c2ccc3c(c2)OCCO3)CC1)Nc1ccccc1C(F)(F)F,-2,5,-1,-2,1,-2,.
COc1ccc(S(=O)(=O)N2CCCOC2CNC(=O)C(=O)NCCCN2CCOCC2)cc1C (configuration not stated),0,415*,-3,1,-9,3,-1
